The source of these data is PubChem BioAssay.

Active and inactive are the calls of the source.

For test [1], the system named is Human papillomavirus type 1a protein E7 (residues 44-93). As to the kind of experiment: small molecules binding HPV E7 44-93 – biochemical, small-molecule microarray, residues 44-93, 635 nm fluorescence, primary screen (AID 1108).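 Note: E7 fragment applied at 1 µg/mL in TBST for 1 h at 4 C; score combines spot fluorescence with its signal to noise ratio.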 Conditions: fluorescence 635 nm, higher = more signal.
The nature of test [2]: hepatitis C replication reporter changes, two-sided – Huh7 cells, luciferase reporter, HCV replication inhibitor project, primary screen (AID 1109).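 Note: huh7 hepatoma cells harbouring a luciferase neomycin HCV replicon reporter; luciferase luminescence as measure of HCV replicon replication; test concentration not given here.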 As to conditions: Huh7 HCV replicon luciferase reporter, 48 h; higher = more signal. Background: Reporter assays use an easily measured gene product as a stand-in for the process of interest.
Test [3] addresses Left-right determination factor 2 (Homo sapiens) (UniProt O00292). Nature of the test: small molecules binding LEFTY2 protein – biochemical, small-molecule microarray, 635 nm fluorescence scan, primary screen (AID 1110). As to conditions: higher = more signal.
For test [4], the target named is Calmodulin-1 (Homo sapiens) (UniProt P0DP23). As to the kind of experiment: small molecules binding calmodulin-1 with EGTA – biochemical, small-molecule microarray, Cy5-labelled CALM1, profiling panel (AID 1111).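 Note: labelled calmodulin applied in Tris saline Tween buffer holding calcium plus EGTA and DTT.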 As to conditions: Cy5-CALM1 binding fluorescence, higher = more signal.
The target is the same in test [5]. Nature of the test: small molecules binding Ca-loaded calmodulin-1 – biochemical, small-molecule microarray, Cy5-labelled CALM1, plus calcium, artefact control for SMM control-protein annotation, profiling panel (AID 1112).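 Note: score merges spot fluorescence with signal to noise from triplicate slides.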 As to conditions: Cy5-CALM1 binding fluorescence, higher = more signal.
Test [6] can be described thus: probe aWnt5a binding to arrayed compounds – biochemical, biotinylated probe, 635/667 nm fluorescence, primary screen (AID 1113).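 Note: score merges 667 nm fluorescence intensity with signal-to-noise per printed feature.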 Conditions: small-molecule microarray, higher = more signal.
Test [7] can be described thus: probe aShh binding to arrayed compounds – biochemical, biotinylated probe, 635/667 nm fluorescence, primary screen (AID 1114).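 Note: probe is biotin-labelled aShh protein from a stem cell growth factor screen; measures binding of labelled protein to compounds printed on the slide; score merges feature fluorescence at 667 nm with signal-to-noise.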 Conditions: small-molecule microarray, higher = more signal.
Test [8] can be described thus: probe aNog binding to arrayed compounds – biochemical, biotinylated probe, 635/667 nm fluorescence, primary screen (AID 1115).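 Note: probe is biotinylated aNog protein used at 0.15 µg/mL for 1 h at 4 C; z-score combines 667 nm fluorescence of each spot with its signal to noise.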 Conditions: small-molecule microarray, higher = more signal.
Test [9] addresses Torsin-1A-interacting protein 1 (Homo sapiens) (UniProt Q5JTV8). As to the kind of experiment: compound microarray binding of lysate hLAP1 – cell lysate, small-molecule microarray, COS7 lysate, 635/667 nm fluorescence, primary screen (AID 1116). As to conditions: 635 nm fluorescence, higher = more signal.
The target in test [10] is Alpha-bungarotoxin (Bungarus multicinctus) (UniProt P60615). As to the kind of experiment: compounds binding labelled alpha-BTX control protein – biochemical, small-molecule microarray, Alexa647 label, 635/667 nm fluorescence, artefact control for SMM control protein annotation, profiling panel (AID 1117). As to conditions: alpha-BTX-A647 binding fluorescence, higher = more signal.

The target of test [11] is Albumin (Bos taurus) (UniProt P02769). As to the kind of experiment: compounds binding labelled BSA control protein – biochemical, small-molecule microarray, Alexa647 label, 635/667 nm fluorescence, artefact control for SMM control protein annotation, profiling panel (AID 1118).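 Note: score merges 667 nm emission intensity and signal-to-noise per printed compound spot.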 As to conditions: BSA-A647 binding, fluorescence 635 nm, higher = more signal.
Test [12] is described as follows: probe aXIP binding to arrayed compounds – biochemical, NeuroSMM set, 635/667 nm fluorescence, primary screen (AID 1119).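 Note: probe is the protein aXip251-270 applied at 1 µg/mL to compound-printed slides; binding of probe to printed compounds measured as 667 nm fluorescence plus signal to noise.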 As to conditions: small-molecule microarray, higher = more signal, called active from +8 up or from −8 down.
A short description of test [13]: probe aNOTCH3 binding on compound microarray – biochemical, small-molecule microarray, 635/667 nm fluorescence, primary screen (AID 1120).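 Note: probe is a biotin-tagged antibody raised against NOTCH3 rather than NOTCH3 protein; score merges spot fluorescence near 667 nm with spot signal to noise.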 Conditions: higher = more signal.
Test [14] can be described thus: probe aNOTCH2 binding on compound microarray – biochemical, small-molecule microarray, 635/667 nm fluorescence, primary screen (AID 1121).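 Note: score merges feature fluorescence read at 667 nm with its signal to noise.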 As to conditions: higher = more signal.
Test [15] has as its target Carbonic anhydrase 2 (Homo sapiens) (UniProt P00918). Nature of the test: compounds binding carbonic anhydrase 2 – biochemical, small-molecule microarray, Alexa647-labelled CAII, profiling panel (AID 1122). As to conditions: CAII-A647 binding fluorescence, higher = more signal.
Test [16] can be described thus: COS7 lysate on small-molecule microarray, probe aHis, 635 nm (AID 1123).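 Note: z-score combines 667nm fluorescence intensity with signal-to-noise per printed compound spot.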 As to conditions: COS7 cell lysate, fluorescence, higher = more signal.
Test [17] is described as follows: probe aLAP1 signal on lysate-treated microarray – cell lysate, small-molecule microarray, COS7 lysate, primary screen (AID 1124).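 Note: lysate comes from COS7 cells expressing LAP1 and is applied at 0.3 µg/mL; score merges spot fluorescence near 667 nm with signal-to-noise over triplicate slides.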 As to conditions: probe aLAP1, fluorescence, higher = more signal.
Test [18] has as its system Sam68 (KHDRBS1). As to the kind of experiment: compounds binding KHDRBS1 protein – biochemical, small-molecule microarray, 635 nm fluorescence, primary screen (AID 1125).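 Note: score merges 667 nm channel intensity with signal to noise over triplicate slides.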 Conditions: higher = more signal.
In test [19] the test system is Chordin-like protein 2 (CHRDL2). As to the kind of experiment: compounds binding chordin-like 2 – biochemical, small-molecule microarray, 635 nm fluorescence, primary screen (AID 1126).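 Note: printed compound slides probed with Chrdl2 protein at 4 µg/mL for 1 h at 4 C; score merges 667 nm emission intensity with signal to noise over three replicate slides.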 Conditions: fluorescence 635 nm, higher = more signal.
Test [20] deals with Concanavalin-A (Canavalia ensiformis) (UniProt P02866). As to the kind of experiment: compounds binding concanavalin A lectin – biochemical, small-molecule microarray, Alexa647 label, 635 nm, artefact control for SMM control protein annotation, primary screen (AID 1127).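 Note: z combines 667 nm emission intensity with signal-to-noise across three replicate slides.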 As to conditions: ConA-A647 binding fluorescence, higher = more signal.
Concanavalin-A (Canavalia ensiformis), sequence (P02866 whole entry, looked up): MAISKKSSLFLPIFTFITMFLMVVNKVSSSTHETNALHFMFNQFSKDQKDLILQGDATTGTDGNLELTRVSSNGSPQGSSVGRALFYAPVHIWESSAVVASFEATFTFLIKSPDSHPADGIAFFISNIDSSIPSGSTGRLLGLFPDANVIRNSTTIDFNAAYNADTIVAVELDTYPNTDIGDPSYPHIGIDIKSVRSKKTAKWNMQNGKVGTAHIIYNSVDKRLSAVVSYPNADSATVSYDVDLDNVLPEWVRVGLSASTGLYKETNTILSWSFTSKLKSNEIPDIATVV

Left-right determination factor 2 (Homo sapiens), sequence (O00292 whole entry, looked up): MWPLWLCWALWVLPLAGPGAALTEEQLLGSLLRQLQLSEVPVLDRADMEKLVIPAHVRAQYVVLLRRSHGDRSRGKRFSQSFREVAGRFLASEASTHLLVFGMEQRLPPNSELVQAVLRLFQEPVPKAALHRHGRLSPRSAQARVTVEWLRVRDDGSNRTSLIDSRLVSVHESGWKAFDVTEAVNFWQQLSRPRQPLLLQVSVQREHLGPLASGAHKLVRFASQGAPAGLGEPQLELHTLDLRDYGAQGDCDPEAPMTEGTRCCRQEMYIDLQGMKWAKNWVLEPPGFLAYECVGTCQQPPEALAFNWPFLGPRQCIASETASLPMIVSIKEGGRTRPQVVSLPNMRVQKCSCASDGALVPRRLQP
Alpha-bungarotoxin (Bungarus multicinctus), sequence (P60615 whole entry, looked up): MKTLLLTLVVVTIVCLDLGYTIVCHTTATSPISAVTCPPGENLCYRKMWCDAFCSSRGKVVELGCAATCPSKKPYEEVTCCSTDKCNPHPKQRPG
Torsin-1A-interacting protein 1 (Homo sapiens), sequence (Q5JTV8 whole entry, looked up): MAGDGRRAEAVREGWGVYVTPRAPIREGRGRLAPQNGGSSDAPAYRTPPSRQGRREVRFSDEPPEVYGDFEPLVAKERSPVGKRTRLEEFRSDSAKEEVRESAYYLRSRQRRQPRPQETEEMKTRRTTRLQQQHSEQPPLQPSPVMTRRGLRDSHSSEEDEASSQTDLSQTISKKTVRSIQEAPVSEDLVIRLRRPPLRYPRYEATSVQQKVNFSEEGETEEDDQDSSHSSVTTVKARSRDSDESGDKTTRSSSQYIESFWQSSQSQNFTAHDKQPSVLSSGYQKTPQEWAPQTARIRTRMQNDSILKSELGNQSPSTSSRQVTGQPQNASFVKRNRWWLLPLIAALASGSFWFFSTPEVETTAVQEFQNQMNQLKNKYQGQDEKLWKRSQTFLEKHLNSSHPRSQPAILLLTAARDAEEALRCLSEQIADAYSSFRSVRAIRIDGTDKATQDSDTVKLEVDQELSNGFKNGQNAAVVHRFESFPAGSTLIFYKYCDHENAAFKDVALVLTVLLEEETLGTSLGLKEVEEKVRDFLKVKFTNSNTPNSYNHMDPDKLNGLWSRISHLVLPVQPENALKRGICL
Albumin (Bos taurus), sequence (P02769 whole entry, looked up): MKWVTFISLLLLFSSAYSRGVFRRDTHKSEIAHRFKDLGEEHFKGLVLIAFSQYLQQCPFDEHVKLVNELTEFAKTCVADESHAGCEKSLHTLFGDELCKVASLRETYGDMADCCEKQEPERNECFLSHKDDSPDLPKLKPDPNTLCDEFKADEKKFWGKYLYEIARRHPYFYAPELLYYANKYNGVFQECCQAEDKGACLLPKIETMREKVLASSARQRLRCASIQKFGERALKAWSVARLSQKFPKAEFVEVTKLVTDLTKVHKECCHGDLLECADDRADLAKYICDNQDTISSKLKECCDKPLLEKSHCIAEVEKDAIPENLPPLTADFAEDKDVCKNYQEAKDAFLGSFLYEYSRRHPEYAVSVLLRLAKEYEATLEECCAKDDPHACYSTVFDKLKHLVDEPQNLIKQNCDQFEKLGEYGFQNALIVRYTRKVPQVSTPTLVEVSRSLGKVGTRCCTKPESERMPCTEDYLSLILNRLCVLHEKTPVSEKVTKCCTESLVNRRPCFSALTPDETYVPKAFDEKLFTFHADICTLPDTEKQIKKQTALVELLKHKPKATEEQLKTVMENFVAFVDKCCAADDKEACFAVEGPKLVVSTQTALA

Turning to `C=CCNC(=O)[C@@H]1[C@H]2C(=O)O[C@H](c3ccccc3)[C@H](c3ccccc3)N2[C@H](c2ccc(OCCO)cc2)[C@@]12C(=O)N(C(=O)OCCOC)c1ccc(C#CCNC(N)=O)cc12`, the composite z-score in [1] turned out to be 0.79; in test [3], 0.735; in test [4] it was 0.597; in test [5], 0.386; in test [6], 0.0136; in test [7] it was 0.275. Also, the composite z-score was -0.42 in test [8]; 0.55 in test [9]; 1.53 in test [10]; -0.178 in [11]; 0.163 in [13]; -0.0632 in test [14]. Besides, the composite z-score was determined as 0.513 in test [15]; 1.02 in [16]; 0.662 in test [17]; 1.3 in [18]; 0.305 in test [19]; 1.1 in test [20]. Also, the z-score in test [2] is -0.635. Besides, the composite Z-score in [12] is 0.0253 (inactive).

As for `O=C1[C@H]2C=C(I)[C@H](C[C@@H]2OCCCCO)[C@@]12CO2`, the composite z-score in [1] is -0.417; in [3], -0.244; in [4], -0.754; in [5], -0.749; in [6] it was -0.128; in test [7], 0.133. Further, the composite z-score in test [8] was 0.109; in test [9], 0.452; in test [10], -0.132; in test [11], -1.17; in [13] it was -0.0057; in [14], -0.061. The composite z-score in test [15] was 0.758; in test [16], 0.141; in test [17], 0.489; in [18] it was 0.579; in [19], -0.11; in [20] it was -0.0969. Besides, the z-score in test [2] was -2.55. Moreover, the composite Z-score in test [12] was 0.32 (inactive).

In the case of `COc1cc2c(cc1OC)CN(C(=O)[C@H]1[C@@H]3C(=O)O[C@@H](c4ccccc4)[C@@H](c4ccccc4)N3[C@@H](c3ccccc3OCCO)[C@]13C(=O)Nc1ccc(C#CCCO)cc13)CC2`, the composite z-score was 1.37 in [1]; 0.61 in [3]; 0.234 in [4]; -0.114 in [5]; 0.0136 in [6]; -0.138 in test [7]. The composite z-score in test [8] is 0.194; in [9], 0.532; in test [10], 0.862; in [11], 0.766; in test [13], 0.0268; in test [14], -0.118. Moreover, the composite z-score was 0.383 in test [15]; 0.935 in test [16]; -0.0376 in test [17]; 1.33 in test [18]; 0.579 in test [19]; 1.11 in test [20]. This compound also had a z-score in [2] of -1.79. Further, the composite Z-score in test [12] was 0.397 (inactive).

Take `O=C1OCCC=C[C@H]2OC34C=CCN(Cn5nnc6ccccc65)C(=O)[C@H]3N(CCO)C(=O)[C@@H]4C12` (stereo not given in full): the composite z-score in test [1] is -1.59; in [3], -2.07; in test [4] it was -0.4; in test [5], 0.262; in test [6], -0.252; in test [7] it was -0.262. For the same compound, the composite z-score in [8] is 0.328; in test [9], -0.618; in test [10], 1.1; in [11], 0.995; in test [13], -0.475; in test [14], -0.227. For the same compound, the composite z-score in test [15] is 0.866; in test [16], -0.403; in test [17], -0.38; in [18] it was -0.75; in [19] it was -1.75; in [20] it was -1.75. Besides, the z-score in test [2] was -0.772. The composite Z-score in test [12] was 0.6 (inactive).

`COC(=O)C[C@H]1O[C@@H](CCc2ccccc2)[C@@H](C)[C@@H]1[Si](C)(C)c1ccc(OC)cc1`: the composite z-score in test [1] was -0.504; in test [3], -0.0374; in test [4], -0.606; in test [5], 0.125; in [6], -0.232; in test [7] it was -0.439. The composite z-score is -0.266 in test [8]; -0.562 in test [9]; -0.763 in [10]; -0.932 in test [11]; -0.268 in [13]; -0.154 in [14]. For the same compound, the composite z-score was -0.394 in test [15]; -0.308 in test [16]; 0.314 in [17]; -1.1 in test [18]; 0.323 in test [19]; -0.615 in test [20]. In addition, the z-score in test [2] was -0.638. Besides, in test [12], the composite Z-score is 0.611 (inactive).
